Here are results for 94 compounds from PubChem BioAssay AID2544 (Sanford-Burnham Center for Chemical Genomics, 2010).

Broadly, the inhibition is the change of the read-out against control, counted positive when it falls.

Out of some 330,000 compounds screened, about 390 (0.12%) were called active. This is one part of a sample in which actives are shown more often than they occur. A number with no mark means an inactive call.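 The calls were made as follows: active = inhibition reaching a set limit with compound at 10 µM in the primary screen (cut at about 35% in these data); inactive = the rest.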

For this assay, the target named is Intestinal-type alkaline phosphatase (Homo sapiens) (UniProt P09923). The experiment in a line: human IAP inhibitors, primary screen, biochemical, luminescence, uHTS (AID 2544).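 Also: plate controls were DMSO wells with enzyme for no effect and no-enzyme buffer wells for full effect.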 The conditions noted are these: purified IAP, CDP-Star luminescence, 30 min; at 10 µM; active compounds read high.
Chain of Intestinal-type alkaline phosphatase (Homo sapiens) (P09923 whole entry, looked up): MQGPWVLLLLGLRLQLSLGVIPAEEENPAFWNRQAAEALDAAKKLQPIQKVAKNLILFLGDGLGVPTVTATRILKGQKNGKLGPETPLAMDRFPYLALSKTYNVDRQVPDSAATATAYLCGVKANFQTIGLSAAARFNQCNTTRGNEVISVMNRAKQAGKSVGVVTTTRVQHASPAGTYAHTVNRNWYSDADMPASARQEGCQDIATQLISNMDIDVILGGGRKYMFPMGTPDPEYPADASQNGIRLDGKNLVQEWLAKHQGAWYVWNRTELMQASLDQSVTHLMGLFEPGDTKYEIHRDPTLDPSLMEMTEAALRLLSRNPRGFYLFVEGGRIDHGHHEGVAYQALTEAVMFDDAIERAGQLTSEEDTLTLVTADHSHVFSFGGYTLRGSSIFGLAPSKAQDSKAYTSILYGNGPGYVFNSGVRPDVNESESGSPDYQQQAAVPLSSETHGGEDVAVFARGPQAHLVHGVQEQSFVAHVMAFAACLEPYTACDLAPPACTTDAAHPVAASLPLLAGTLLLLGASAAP
As to `Cc1cccc(-c2nnc(SCC(=O)O)n2Cc2ccccc2)c1`, the inhibition is -16.7%.
Next, `COc1cccc(CNS(=O)(=O)c2ccc3c(c2)N(C(C)=O)CCS3)c1`: 38.6% (active).
Next, `Cc1cc([N+](=O)[O-])nn1CCCC(=O)Nc1cccnc1Cl`: 6.1%; `COc1cccc(CNS(=O)(=O)c2csc(C(N)=O)c2)c1`: 13.3%; `Cc1noc(C)c1COc1ccccc1C(=O)N(C)CC(=O)Nc1cccc(F)c1`: -9.4%.
As for `COc1cc2c(cc1OC)C(C(=O)NCc1ccco1)C1c3ccccc3CCN1C2=O` (centres undefined), the inhibition was -2.9%.
Next, `CCc1ccc(NC(=O)NC(C)c2ccc3c(c2)OCO3)cc1` (centres undefined): -18.5%.
Next, `CC1C(=O)C(C)C(c2ccc(O)cc2)NC1c1ccc(O)cc1` (centres undefined): 4.6%; `Cc1cc(C(F)F)nn1CC(=O)NC1CCCCCC1`: 14%; `Cc1ccc2cccc(S(=O)(=O)N3CCN(c4ccccc4F)CC3)c2n1`: 22.1%.
Next, `Cc1ccc2c(c1)nnc1nnc(SCC(=O)O)n12`: 36.1% (active); `CN1C=CC=C/C1=C1\SC(=S)N(Cc2ccccc2)C1=O`: -4.6%.
In the case of `CC[C@]1(c2ccccc2OC)C(=O)N(C(=O)OC)N1C(=O)OC`, the inhibition is 8.5%.
As to `O=C(NNC1=C(C(=O)C(F)(F)F)CCC1)c1ccncc1`, the inhibition was -34.2%.
Turning to `COCCNC(=O)/C(C#N)=C/c1cccc(OCc2ccccc2)c1`, the inhibition is 1.1%.
As to `CC(=O)Nc1ccc(S(=O)(=O)N2CCN(S(=O)(=O)c3cccs3)CC2)cc1`, the inhibition was 1.1%.
Next, `Cc1ccc(S(=O)(=O)CCC(=O)OCC(=O)N(C)C2CCS(=O)(=O)C2)cc1` (centres undefined): -12.8%.
Next, `COc1cccc(CN(C)CC2CCCN(CCc3ccc(Cl)cc3)C2)c1OC` (centres undefined): -36.9%; `Cc1ccccc1N1CC(C(=O)Nc2nnc(SCCC3OCCO3)s2)CC1=O` (centres undefined): 18.3%; `Cc1c(C(=O)NNC(=O)c2ccncc2)oc2ccccc12`: -50.2%.
Next, `Cn1c(SCc2nc3ccccc3s2)nnc1-c1ccc2c(c1)OCO2`: 16.7%.
Consider `CCC(=O)c1ccc(OCC(=O)OCC(=O)NC2CCCCCC2)cc1`, for which the inhibition is 8.3%.
Consider `NS(=O)(=O)c1cccc(NC(=O)COC(=O)/C=C/c2ccco2)c1`, for which the inhibition was 5.2%.
As for `CC(=O)c1ccc(N2CCN(CC(=O)Nc3ccccc3N3CCOCC3)CC2)cc1`, the inhibition was 6.2%.
Next, `O=C(CCN1C(=O)c2ccccc2C1=O)NCCN1CCOCC1`: -14.9%.
`COc1cc(/C=C2/SC(=S)N(Cc3ccccc3)C2=O)cc(OC)c1O`: the inhibition was 39.3% (active).
Next, `O=C(NC1=NCCS1)[C@H](Cc1ccccc1)N1C(=O)c2ccccc2C1=O`: 4.4%; `Cc1cc(C)nc(-n2ncc3c2CC(c2ccc(C(C)C)cc2)CC3=O)n1` (centres undefined): 3.4%.
Next, `COC(=O)[C@H](C(C)C)n1c(C)c(C(C)=O)c(C(C)=O)c1C`: -6.9%; `COC(=O)CSc1nnc(NC(=O)CCc2ccccc2)s1`: -5.1%.
With `O=C(CSc1nnc(CNC(=O)c2ccc(F)cc2)o1)Nc1ccc2c(c1)OCO2`, the inhibition is -13.1%.
`COc1cccc(-n2c(=O)c3c(C)c(C(=O)N(C)C)sc3n(CC(=O)NCCc3ccc(OC)c(OC)c3)c2=O)c1`: the inhibition was -1.6%.
Next, `CCOC(=O)c1cc2c(nc1NC(=S)Nc1ccccc1)CC(C)(CC)OC2` (centres undefined): -6.3%; `FC(F)(F)c1ccnc(Oc2ccc(C3=NCCS3)cc2)c1`: 10.4%.
Next, `Cc1nc(-c2ccc(F)cc2)c(CC(=O)Nc2cc(S(=O)(=O)N3CCCCC3)ccc2C)s1`: -13.3%.
Next, `CCOC(=O)c1cn[nH]c1NC(=S)Nc1ccccc1`: 60.8% (active).
As for `CCCC(C(=O)NCc1ccco1)N(C(=O)CNS(=O)(=O)c1ccccc1)C1CCCC1` (centres undefined), the inhibition is -14.9%.
In the case of `Cc1sc2ncn(CC(=O)NCCN(C)C)c(=O)c2c1S(=O)(=O)N1CCC(C)CC1`, the inhibition is 10.2%.
Next, `COc1ccccc1C(=O)NCCC(=O)NN1C(=O)NC2(CCCCC2)C1=O`: 14.4%; `Cc1ccc(OCCNC(=O)CNC(=O)c2ccc(C)c(C)c2)cc1`: -7.8%.
Next, `Cc1ccc2occ(/C=N/NC(=O)c3ccccc3C)c(=O)c2c1`: 13%.
Next, `CN(C)/C=C1\C=C(c2ccccc2)OC1=O`: 0.7%.
Take `CCOc1nnc(C)c2c(C)n(-c3cccc(Cl)c3)nc12`: the inhibition was -4.1%.
Next, `N#C/C(=C\c1ccc(O)c(O)c1)C(=O)NCc1ccccc1`: 37.4% (active); `CCn1nnnc1SCC(=O)c1ccc(C)cc1C`: -4%.
Next, `CCNC(=S)N(CCc1c(C)[nH]c2ccc(C)cc12)Cc1ccco1`: 3.7%; `CCCC1C(c2ccccc2)C(C#N)(C#N)C2(C#N)CC1(N)NC2=O` (centres undefined): -3.9%.
Next, `O=c1c(/C=N/O)coc2ccc(Cl)cc12`: 54.1% (active).
In the case of `COc1cccc(CNC(=O)C2CC(=O)N(C3CCCCCCC3)C2)c1` (centres undefined), the inhibition was -15%.
Next, `CCN(C(=O)COC(=O)c1cc(S(=O)(=O)N2CCc3ccccc32)ccc1OC)C1CCS(=O)(=O)C1` (centres undefined): 8.6%; `COC(=O)c1ccc(COC(=O)c2cnccn2)cc1`: 21.3%; `O=C(CC(Cc1ccccc1)C(=O)O)NCCc1ccc2c(c1)OCO2` (centres undefined): -65.3%.
For the compound `N#Cc1c(-c2ccc(F)cc2)cc(C2CC2)nc1SCC(=O)c1cccs1`, the inhibition is 10.2%.
Next, `CCOC(=O)Cc1csc(NC(=O)CN(C)S(=O)(=O)c2ccc3c(c2)CCC(=O)N3)n1`: -6.4%; `O=c1[nH]c(/C=C\c2cccc(C(F)(F)F)c2)nc(O)c1[N+](=O)[O-]`: -10.6%.
Next, `Cc1ccc(Cn2c(=N)c(S(=O)(=O)c3ccc(C)cc3)cc3c(=O)n4ccccc4nc32)cc1`: -7.4%; `COc1nnc(-c2ccc(C)c(S(=O)(=O)N(C)C)c2)c2ccccc12`: 1.6%; `CCN1/C(=C\c2ccc3ccccc3[n+]2CC)Sc2cc(C)ccc21`: 39.8% (active).
For `Cc1cc(Cl)c2oc(C(=O)N3CCC(O)(c4ccccc4)CC3)c(C)c2c1`, the inhibition is -10.6%.
Next, `COc1c(O)cc2oc(-c3ccc(O)c(O)c3)cc(=O)c2c1O`: 40.1% (active); `CCN(C(=O)COC(=O)Cc1c(F)cccc1Cl)c1c(N)n(Cc2ccccc2)c(=O)[nH]c1=O`: -9.2%.
Next, `CC1CN/C(=C\C(=O)c2ccc(Br)cc2)C(=O)N1` (centres undefined): -17%.
Next, `O=C(O)C1=CCCN(CCON=C(c2ccccc2)c2ccccc2)C1`: -0.4%; `COc1ccc(C(C(=O)NC(C)(C)C)N(C(=O)Cn2nnc3ccccc32)c2ccc(C(C)=O)cc2)cc1O` (centres undefined): -15.8%.
For `COc1ccc([N+](=O)[O-])cc1C1NN=C(c2cccc3ccccc23)S1` (centres undefined), the inhibition was -10.4%.
Take `COC(=O)C(C)Sc1ccc2nnc(-c3cccc(F)c3)n2n1` (centres undefined): the inhibition is -8.4%.
Next, `CN(C(=O)CSc1cccc[n+]1[O-])C1CCCCC1`: 2.3%; `COc1ccc(C(C#N)N2N=C(C)CC2(C)C)cc1` (centres undefined): -6.2%; `CN1CCN(CC(=O)C23CC4CC(CC(C4)C2)C3)CC1`: 4.5%.
Next, `CC(C)C[C@H](NC(=O)[C@@H]1O[C@H]1C(=O)O)C(=O)NCCCCN=C(N)N`: 14.6%.
Next, `CCOC(=O)C1CCN(Cc2coc3ccc(Cl)cc3c2=O)CC1`: -6.6%; `O=C(c1cccs1)N1CCC(c2nc3ccccc3s2)CC1`: 22.5%; `COc1ccc(CCOC2OC(CO)C(OC(=O)/C=C/c3ccc(O)c(OC)c3)C(O[C@H]3O[C@@H](C)[C@H](O)[C@@H](O)[C@H]3O)C2O)cc1O` (some centres undefined): 4.7%.
With `O=C(CNC(=O)c1n[nH]c2ccccc12)Nc1cc(Cl)ccc1Cl`, the inhibition is -16.2%.
Turning to `Cc1cc(C)c(SCCc2ccncc2)c(C)c1`, the inhibition is -12.6%.
`O=S(=O)(c1ccc(F)cc1)n1ccc(-c2cnc(-c3ccccc3)s2)n1`: the inhibition was 5.2%.
Next, `Cc1ccc(NC(=O)COC(=O)C2C3CC4OC(=O)C2C4C3)cc1Cl` (centres undefined): 5.1%.
Next, `NC(=O)c1nsc(C(=O)N(CC(=O)NCc2ccc(F)cc2)Cc2ccco2)c1N`: -10.8%; `CC1(C)NC(=O)N(CCCCSc2ccc(Cl)cc2)C1=O`: -0.2%.
As to `Cc1cccn2c(=O)nc(SCC(=O)NCc3ccccc3Cl)nc12`, the inhibition was -1.6%.
Next, `O=C(NCc1ccco1)c1ccc(Cn2c(=O)c3sccc3n(Cc3ccc(F)cc3)c2=O)cc1`: 1.3%; `CC#CC[N+](C)(C)CCCCCC`: 6.2%.
Next, `COc1ccc(C2=Nc3cc(C)ccc3OC2)cc1`: 41.5% (active); `CC(C)Oc1c(Br)cc(Br)cc1/C=N/NC(N)=S`: 14.7%.
As for `CCc1cc(CNC(=O)CC2C(=O)NCCN2CC2CCCCC2)on1` (centres undefined), the inhibition was -7.8%.
Next, `COc1ccccc1C(=O)N(C1=NC(C)CS1)c1ccc(Cl)cc1` (centres undefined): -3%.
On to `CS(=O)(=O)c1sc(C(=O)NC(=S)Nc2ccc(OC(F)(F)F)cc2)c2c1C=CCC2`, for which the inhibition was -34.5%.
Next, `Cc1ccc(N(CC(=O)NCC2CCCO2)C(=O)CNS(=O)(=O)c2ccc(Cl)cc2)cc1` (centres undefined): 6.2%; `CC(=O)c1cccc(NC(=O)C2CCCN2S(=O)(=O)c2cccc3nsnc23)c1` (centres undefined): 18.3%.
Next, `CC(NCCc1ccc(S(N)(=O)=O)cc1)C(=O)NCc1ccccc1` (centres undefined): 8.3%.
For the compound `O=C(NCCN1CCOCC1)[C@H](Cc1ccccc1)N1C(=O)c2ccccc2C1=O`, the inhibition was 41.1% (active).
Next, `O=C(O)CCn1c(O)c(C=C2N=c3ccccc3=N2)sc1=S`: -32.1%; `CC(=NCc1ccc2c(c1)OCO2)C1=C(O)c2ccccc2C1=O`: 82.2% (active); `CC(C)(C)c1ccc(SCCc2ccncc2)cc1`: -36.5%.
